In PubChem BioAssay (NCI) one finds growth inhibition data, which are given here for 21 compounds.

Assay [1] can be described thus: NCI Yeast Anticancer Drug Screen. Data for the rad50 strain (AID 155).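 Also: 0% = growth of vehicle-only cultures of the same strain.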 The following applies: S. cerevisiae rad50 strain growth inhibition; at 50.0 µM; stronger effect = higher value. The essentials:
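Yeast carrying a defined DNA repair defect were exposed to test compounds, and growth was compared with vehicle-treated controls to give percent inhibition.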

Assay [2] is described as follows: NCI Yeast Anticancer Drug Screen. Data for the mec2-1 strain (AID 157). The following applies: S. cerevisiae mec2-1 strain, at 50.0 µM, stronger effect = higher value. The method in brief: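 Compounds were applied to mec2-1 yeast cells. Their growth was then compared with that of vehicle-treated cultures to give growth inhibition.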
Assay [3] can be described thus: NCI Yeast Anticancer Drug Screen. Data for the sgs1 mgt1 strain (AID 161).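 Also: 0% = growth of cultures given vehicle only.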 The following applies: S. cerevisiae sgs1 mgt1 strain, at 50.0 µM, stronger effect = higher value. The method in brief:
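Percent growth inhibition was derived by comparing compound-exposed mutant yeast with vehicle-exposed cultures. The strain carries alterations in DNA damage repair.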

The nature of assay [4]: NCI Yeast Anticancer Drug Screen. Data for the cln2 rad14 strain (AID 165).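 Also: 0% = growth equal to vehicle treated cultures.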 The following applies: S. cerevisiae cln2 rad14 strain, at 50.0 µM, stronger effect = higher value. The essentials:
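Strain: cln2 rad14 yeast, altered in cell cycle control and DNA damage repair. Read-out: growth inhibition vs vehicle.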

Assay [5] is described as follows: NCI Yeast Anticancer Drug Screen. Data for the bub3 strain (AID 167). The following applies: S. cerevisiae bub3 mutant strain, at 50.0 µM, stronger effect = higher value. The method in brief: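 Compounds were applied to a genetically altered yeast strain carrying a cell-cycle control defect. Growth inhibition was scored against vehicle-treated controls.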
The nature of assay [6]: NCI Yeast Anticancer Drug Screen. Data for the mlh1 rad18 strain (AID 175). The following applies: S. cerevisiae mlh1 rad18 strain growth inhibition; at 50.0 µM; stronger effect = higher value. The method in brief: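 A repair-deficient yeast strain is exposed to test compound, and growth is scored relative to vehicle-treated controls.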

Structures are written as SMILES. The panel holds about 79,000 compounds, 15% with a hit somewhere; the sample as a whole holds those more often. Values without a mark were called inactive. Activity calls are given as the source filed them. Rule as the data show it: active = growth inhibition above about 70%; inactive = the rest.

In the case of `Cc1ccc(COC(=O)Nc2ccc(C)c(NC(=O)OCc3ccc(C)cc3)c2)cc1`, the growth inhibition in assay [1] is 14.4%; in assay [2], -1.15%; in assay [3], 11.7%; in assay [4], -2.9%; in assay [5] it was -3.8%; in assay [6], 30.1%.

Turning to `O=c1[nH]c2cc([N+](=O)[O-])ccc2nc1/C(=N\Nc1ccccc1)C(O)c1ccc2c(c1)OCO2` (stereo unspecified), the growth inhibition was 26.5% in assay [1]; 5.4% in assay [2]; 21.6% in assay [3]; 29.4% in assay [4]; 10.2% in assay [5]; 41.1% in assay [6].

With `O=[N+]([O-])c1ccc(N/N=C(\Cc2ccccc2)c2ccccc2)c([N+](=O)[O-])c1`, the growth inhibition was 6.8% in assay [1]; 2.25% in assay [2]; 6.2% in assay [3]; -20.3% in assay [4]; -5.75% in assay [5]; 2.3% in assay [6].

With `Cc1ccc2sc3nc4ccccc4nc3c2c1`, the growth inhibition in assay [1] is 12.1%; in assay [2], 3.5%; in assay [3], -1.95%; in assay [4], -4.25%; in assay [5], 5.8%; in assay [6], -1.25%.

Regarding `CON(C)c1nc(N(C)OC)nc(N(C)OC)n1`, the growth inhibition in assay [1] is -8.05%; in assay [2] it was -48.2%; in assay [3], -28.8%; in assay [4], 7.85%; in assay [5], -22.9%; in assay [6] it was -12.5%.

With `CC1CC(=O)N2CCCNC2=C1C#N` (stereo unspecified), the growth inhibition was -0.55% in assay [1]; 4.6% in assay [2]; 12.8% in assay [3]; 19.2% in assay [4]; 3.75% in assay [5]; 26.1% in assay [6].

`CCSSC12CCCN1C(=O)C1CCCN1C2=O` (stereo unspecified): the growth inhibition in assay [1] is 49%; in assay [2], 40.9%; in assay [3] it was 9.4%; in assay [4], -40%; in assay [5], 20.6%; in assay [6] it was 20.4%.

For `Cc1nc(C(N)=S)sc1C(=O)CC(=O)C(=O)Nc1ccccc1[N+](=O)[O-]`, the growth inhibition was 0.15% in assay [1]; -9% in assay [2]; 10.8% in assay [3]; 7% in assay [4]; 17.4% in assay [5]; 1.95% in assay [6].

Turning to `O=[N+]([O-])c1ccc(/C=C(/c2ccc([N+](=O)[O-])o2)S(=O)(=O)C(Cl)(Cl)Cl)cc1`, the growth inhibition in assay [1] was 96.7% (active); in assay [2], 97.2% (active); in assay [3], 98.3% (active); in assay [4], 97.1% (active); in assay [5] it was 90.1% (active); in assay [6], 97.8% (active).

On to `Nc1ccc(OCCc2c(N)nc(N)nc2N)cc1`, for which the growth inhibition is -1.2% in assay [1]; 7.15% in assay [2]; 12.4% in assay [3]; -4.05% in assay [4]; 22.7% in assay [5]; 9.7% in assay [6].

As to `CCOC(=O)Cn1nnnc1N`, the growth inhibition is -3.4% in assay [1]; 23.6% in assay [2]; -5.2% in assay [3]; -21.9% in assay [4]; -13.8% in assay [5]; 30.6% in assay [6].

As for `CC(=O)OCC(=O)[C@@]1(O)CC[C@H]2[C@@H]3CCC4=CC(=O)CC[C@]4(C)[C@H]3C(=O)C[C@@]21C`, the growth inhibition was -25.1% in assay [1]; -23.6% in assay [2]; -6.85% in assay [3]; 4.2% in assay [4]; -17.9% in assay [5]; -21.3% in assay [6].

In the case of `CC(O)CC(C)(C)O` (stereo unspecified), the growth inhibition in assay [1] is 28.1%; in assay [2] it was 13.1%; in assay [3], 8.55%; in assay [4] it was 9.9%; in assay [5], 15.3%; in assay [6] it was 4.2%.

On to `CCCCNC(=O)NC/C(Br)=C/Br`, for which the growth inhibition is 1.75% in assay [1]; 5.15% in assay [2]; 1.4% in assay [3]; -3.75% in assay [4]; 1.85% in assay [5]; -5.2% in assay [6].

`COCCOCOC(C)(C)CCCCl`: the growth inhibition in assay [1] was 11.3%; in assay [2], 24%; in assay [3] it was 21.9%; in assay [4], -5.2%; in assay [5], -2.1%; in assay [6] it was -20%.

As to `C1CCC(C2CCCC2)CC1`, the growth inhibition was 7.5% in assay [1]; -0.35% in assay [2]; -13% in assay [3]; -32.6% in assay [4]; -17.2% in assay [5]; 4.15% in assay [6].

In the case of `COc1ccc(-c2nc(N)nc3c2CN(CCC(=O)O)C3=O)cc1`, the growth inhibition is 0.9% in assay [1]; -18.2% in assay [2]; 12% in assay [3]; -8.6% in assay [4]; 7.45% in assay [5]; 3.9% in assay [6].

As to `CCOC(=O)NC(C(F)(F)F)(C(F)(F)F)P(=O)(OC(C)C)OC(C)C`, the growth inhibition was -23% in assay [1]; -11.6% in assay [2]; -12.4% in assay [3]; 31.1% in assay [4]; 3.65% in assay [5]; 1.65% in assay [6].

Consider `COc1cc(C)cc(OC)c1/C=C/C(=O)O`, for which the growth inhibition is 8.4% in assay [1]; 11.1% in assay [2]; -8.6% in assay [3]; -13.6% in assay [4]; 1.75% in assay [5]; 2.25% in assay [6].

With `N#CC1C2C1C1C=CC2n2c(=O)n(-c3ccccc3)c(=O)n21` (stereo unspecified), the growth inhibition in assay [1] was 3%; in assay [2], 2.5%; in assay [3], 3.25%; in assay [4], 27.4%; in assay [5], 7.15%; in assay [6], 4.95%.

As to `O=C1OC(c2ccccc2)=N/C1=C\c1cc2c(cc1Cl)OCO2`, the growth inhibition in assay [1] was 4.05%; in assay [2], 11.7%; in assay [3], 16.1%; in assay [4], -25.3%; in assay [5] it was -5.7%; in assay [6], 20.1%.
